# Screens from PubChem.
# FXN GAA850 act: FXN promoter activators, primary screen, cell-based, luciferase luminescence, HEK293 lucGAA850; HEK293 lucGAA850 FXN promoter luciferase reporter, 24 h; percent of 10 µM SAHA response; activation, % at 6 µM; actives 0.56% (n = 360,000);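 active means activation above the average of all compounds screened plus 3 SD, cutoff fixed separately per campaign, cut at about 7.5% in these data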;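 further: 0% = DMSO wells and 100% = 10 µM SAHA wells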
# hgDAF12 agonist: H. glycines DAF-12 receptor agonists, primary screen, cell-based, luminescence, HEK293, GAL4 fusion, UAS-luciferase. Nuclear hormone receptor DAF-12 (Heterodera glycines), GAL4 fusion. HEK293 GAL4-hgDAF12 UAS-luciferase reporter, agonist luminescence; normalized to butyrate control. activation, % at 6.8 µM. actives 1.8% (n = 370,000). AID 687014, 2013;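 active means activation above a cutoff set at the mean of all screened compounds plus 3 SD, cut at about 10% in these data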;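 further: 0% = DMSO wells and 100% = sodium butyrate wells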
# DAX1 inh-1: DAX1 (NR0B1) inhibitors, primary screen, cell-based, HEK293, Gal4-DAX1, luciferase luminescence; Nuclear receptor subfamily 0 group B member 1 (Homo sapiens), P51843; HEK293 Gal4-DAX1 luciferase reporter; inhibition, % at 6.75 µM; actives 0.99% (n = 340,000);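 active means inhibition above the mean over all tested compounds plus 3 SD, cut at about 4.2% in these data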;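 further: 0% = DAX1-transfected cells with DMSO and 100% = empty-vector control cells with DMSO; inhibition shows as a rise in luminescence from relieved DAX1 repression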
# Target sequence (P51843 207-470 limits assumed): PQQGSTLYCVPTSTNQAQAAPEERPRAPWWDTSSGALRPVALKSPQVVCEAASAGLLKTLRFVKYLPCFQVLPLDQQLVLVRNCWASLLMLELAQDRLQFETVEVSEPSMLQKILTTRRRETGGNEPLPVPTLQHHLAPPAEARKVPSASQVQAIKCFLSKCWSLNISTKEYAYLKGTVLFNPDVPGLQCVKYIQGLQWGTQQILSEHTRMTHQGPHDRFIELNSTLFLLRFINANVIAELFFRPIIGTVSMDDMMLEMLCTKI
# DAX1 inh-2: DAX1 (NR0B1) inhibitors on StAR promoter, primary screen, cell-based, luminescence, SF-1 (NR5A1), full-length DAX-1; HEK293T StAR-luciferase reporter, SF-1/DAX-1 repression relief; inhibition, % at 6.8 µM; actives 1.1% (n = 370,000);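 active means inhibition above the mean over all tested compounds plus 3 SD, cut at about 3.6% in these data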;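 further: 0% = DAX-1 cells with DMSO and 100% = cells lacking DAX-1 with DMSO; higher inhibition means more luminescence from relief of DAX-1 repression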
# hcDAF12 agonist: H. contortus DAF-12 nuclear receptor activators, primary screen, cell-based, luminescence, HEK293, lit1-tk-luc reporter. HEK293 hcDAF-12 lit1-tk-luc reporter; 0% DMSO, 100% Δ7-dafachronic acid. actives 1.4% (n = 370,000). activation, % at 6.8 µM;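 active means activation above the mean of all tested compounds plus 3 SD, cut at about 5.5% in these data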;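 further: 100% = response to 3 µM Δ7-dafachronic acid high control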
# ssDAF-12 act: S. stercoralis DAF-12 nuclear receptor activators, primary screen, cell-based, luminescence, HEK293, GRIP1 co-expression, lit1-tk-luc; Nuclear hormone receptor DAF-12 (Strongyloides stercoralis); HEK293 ssDAF-12/GRIP1 lit1-tk-luc reporter; % of 3 µM dafachronic acid response; activation, % at 6.8 µM; actives 1% (n = 370,000);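 active means activation above the mean over all tested compounds plus 3 SD, cut at about 0.9% in these data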;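 further: 0% = DMSO-only wells and 100% = 3 µM delta7-dafachronic acid wells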
# GAA30 counter: GAA30 FXN promoter activators, confirmation, counter-screen for GAA850 frataxin promoter activator project, cell-based, luminescence, HEK293, lucGAA30, triplicate | activation, % at 6 µM | AID 588350, 2011 | shares compounds with FXN GAA850 act | actives 66% (n = 1,900) | HEK293 lucGAA30 FXN promoter luciferase, 24 h; DMSO = 0%, 5 µM ipriflavone = 100%;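 active means mean activation above the mean of solvent-only control wells plus 3 SD, cut at about 22% in these data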;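 further: counterscreen of GAA850 promoter hits where activity marks nonselective or luminescence artifacts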
# FXN GAA850 conf: FXN GAA850 promoter activators in reporter cells, confirmation, cell-based, luminescence, HEK293 lucGAA850, triplicate; actives 86% (n = 1,900); activation, % at 6 µM; AID 588351, 2011; HEK293 lucGAA850 FXN promoter luciferase reporter, 24 h; 100% = activation by SAHA; shares compounds with FXN GAA850 act;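 active means mean activation above a set limit taken from the primary screen, cut at about 8% in these data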;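 further: 0% = DMSO wells and 100% = 10 µM SAHA wells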
# * marks the source's active call; other numbers are inactive results; nt = no result given. Compounds with a hit are over-represented: about 4.5% of the library has one in this group of screens.
SMILES,FXN GAA850 act,hgDAF12 agonist,DAX1 inh-1,DAX1 inh-2,hcDAF12 agonist,ssDAF-12 act,GAA30 counter,FXN GAA850 conf
Clc1cccc(Cc2c(-c3ccco3)nc3ccc(Br)cn23)c1,nt,1,nt,0,3,1.9*,nt,nt
OC[C@H]1O[C@@H](n2cnc3c(NC4CCCC4)nc(Cl)nc32)[C@H](O)[C@@H]1O,8.5*,-4,0,1,-4,-2,31*,18*
CCOC(=O)C1=C(COC(=O)CCNS(=O)(=O)c2ccc(NC(C)=O)cc2)NC(=O)NC1C (stereo unspecified),0,-1,0,2,-1,-1,nt,nt
C=CCN1C(=O)[C@@H](CC(=O)N2CCN(C(=O)OCC)CC2)[C@]2(C(=O)OC)CCCCC=C12,nt,0,nt,0,3,-1,nt,nt
Cc1cc(C)c(S(=O)(=O)Nc2nccs2)c(C)c1,1,-2,0,0,0,-1,nt,nt
CCn1c(SCc2ccccc2Cl)nc2nc3c(cc2c1=O)CCCC3,7.8*,0,1,0,-1,-2,10,12*
CCOC(=O)/C=C1/N(C)c2ccccc2C1(C)C,2,0,6.1*,1,-1,-1,nt,nt
Cc1cccc(N(CC(=O)NC2CCCC2)C(=O)CNC(=O)c2ccco2)c1C,-2,1,0,0,1,0,nt,nt
CCOc1nc(C)ccc1-c1noc(-c2ccco2)n1,7.7*,4,1,1,0,-1,53*,18*
Cc1nnc(SCC(=O)Nc2ccccc2NC(=O)CSc2nnc(C)s2)s1,1,-1,-1,0,3,-1,nt,nt
CCCCCCn1cc(CN2CC(N3CCN(C)CC3)CS2(=O)=O)nn1 (stereo unspecified),nt,1,nt,2,1,0,nt,nt
COc1cc(C(C[N+](=O)[O-])c2c(C)cc3ccccn23)ccc1O (stereo unspecified),-1,1,4.4*,0,1,0,nt,nt
Cc1cccc([C@@H]2[C@@H]3C(=O)N(Cc4ccccc4)C(=O)[C@@H]3[C@]3(CC(C)C)C(=O)N(c4cccc(Br)c4)C(=O)N23)c1,-1,nt,-1,nt,nt,nt,nt,nt
CC(C)CN(C(=O)C(c1ccccc1)c1ccccc1)c1c(N)n(CC(C)C)c(=O)[nH]c1=O,7.9*,3,0,0,0,-1,13,5
CC1CCN(C(=O)c2cc(-c3ccco3)on2)CC1,3,8,0,1,4,0,nt,nt
COc1cc(N2CCOCC2)ncn1,2,1,4.8*,0,0,0,nt,nt
O=C1C=CC(=O)N1c1ccccc1N1C(=O)C=CC1=O,8.7*,-1,4.3*,4.0*,-2,0,-117,-35
COc1cccc(C2N(c3cccc(Cl)c3)C(=O)C3CCCN32)c1 (stereo unspecified),2,2,0,0,0,-1,nt,nt
COc1ccc(Cn2cc(CN3CC(N4CCCC4)CS3(=O)=O)nn2)cc1 (stereo unspecified),nt,2,nt,4.4*,0,0,nt,nt
COC(=O)c1ccc(NC(=O)CSC2=NCCN2)cc1,10.0*,0,-1,-1,-1,-1,34*,16*
Cc1ccc2nc(-c3cccc(Br)c3)c(Cc3ccccc3)n2c1,nt,9,nt,4.2*,8.1*,1.9*,nt,nt
CCOc1ccc(NC(=O)Cc2ccccc2)cc1,8.4*,8,0,2,1,0,82*,31*
CCC(C)(C)n1nnnc1C(c1ccc(C)cc1)N(Cc1ccco1)Cc1cccs1 (stereo unspecified),8.3*,1,1,-1,-2,-1,6,8.8*
CC[C@@]12C(=O)N(c3cccc(Br)c3)C(=O)N1[C@H](c1ccc(F)cc1)[C@@H]1C(=O)N(C3CCCCC3)C(=O)[C@@H]12,8.4*,-1,-1,0,-1,-1,18,12*
CCCC1CCC2(CC1)CCC2OC(=O)Nc1c(OC)cccc1OC (stereo unspecified),nt,2,nt,nt,0,-1,nt,nt
SMILES,FXN GAA850 act,hgDAF12 agonist,DAX1 inh-1,DAX1 inh-2,hcDAF12 agonist,ssDAF-12 act,GAA30 counter,FXN GAA850 conf
CCOc1ccc2nc(SCC(=O)c3cccs3)sc2c1,8.6*,12*,3,2,4,1,102*,29*
CNC(=S)N=Nc1c(O)[nH]c2ccccc12,3,0,0,-1,5.6*,-1,nt,nt
Cc1cc(SCC(=O)N(CC(C)C)c2c(N)n(CC(C)C)c(=O)[nH]c2=O)nc2ccccc12,-2,-2,-1,2,0,0,nt,nt
C[C@H](O)[C@@H]1CN2CCc3c([nH]c4c(-c5ccc6c(c5)OCO6)cccc34)[C@@H]2C[C@@H]1N(C)C(=O)NC1CCCCC1,nt,-3,nt,-1,-1,-1,nt,nt
CCOC(=O)c1c(NC(=O)c2cccnc2Cl)sc(C(=O)N(C)C)c1C,10*,-4,-1,0,-3,-2,10,7
CN(CC(=O)Nc1c(Cl)cccc1Cl)C(=O)CCC(=O)c1ccccc1,-2,-1,2,0,-1,-1,nt,nt
O=C(NCCc1ccc(F)cc1)c1coc(=O)c(Br)c1,10*,0,1,0,-1,-1,-6,17*
CCNC(=O)C1CCCN(C(=O)c2ccc(N(C)C)cc2)CC1 (stereo unspecified),1,-1,nt,0,2,-1,nt,nt
O=C(NCC(F)(F)F)c1ccc2sc([C@@H]3O[C@H](CO)[C@H](O)[C@H](O)[C@H]3O)nc2c1,1,1,nt,0,-3,-1,nt,nt
Nn1nnc2ccccc21,20*,8,2,1,1,-1,46*,16*
COC(=O)c1cc(C(=O)OCC(=O)c2ccc3c(c2)NC(=O)CO3)cc([N+](=O)[O-])c1,-1,2,0,3,0,-1,nt,nt
